# In PubChem BioAssay (Tox21):
# Where “and” joins values, the source holds several entries; their conditions need not be identical. Identical values can stand only once. Inconclusive results are not listed. More than one record can exist for a structure, and the calls need not agree. Calls of active or inactive are those of the source. Calls follow the shape of the dose curve; as a rule, active = well fitted inhibition curve with a large enough effect in the repeat runs; inconclusive = weak or mixed curves, or effect the other way; inactive = no such curve, though single readings can be large or run the other way.
# Target: Nuclear receptor ROR-gamma (Homo sapiens) (UniProt P51449)
# Assay: qHTS assay to identify small molecule antagonists of the retinoid-related orphan receptor gamma (ROR-gamma) signaling pathway (AID 1159521; also: nearly all actives have a fitted effect of over 50% in size; as to activity change, negative = inhibition: top concentration of the series differs between compounds)
# Conditions: Tet-on RORgamma CHO cells, RORE-luciferase, 16 h; series mostly up to 92.4 µM; activity change, negative = inhibition: at the top concentration
# Excerpt: U.S. Tox21 Program National Center for Advancing Translational Sciences [NCATS] NIH Chemical Genomics Center [NCGC] U.S. Environmental Protection Agency [EPA] National Institutes of Environmental Health Sciences [NIEHS] National Toxicology Program [NTP] U.S. Food and Drug Administration [FDA] Tox21 Assay Overview: Nuclear steroid hormone receptors are involved in many biological processes including inflammatory responses, cell proliferation, and apoptosis. Environmental factors or compounds disrupting these nuclear receptor pathways and gene expression may promote susceptibility to immunotoxicants and autoimmune diseases. One important group of these expression factors are the retinoid-related orphan receptors. To assess compounds that may interfere with the retinoid-related orphan receptor gamma (ROR-gamma) transcription factor, a cell-based luciferase assay was used. The CHO cell-based assay utilizes a TET-inducible ROR expression factor and ROR response element-LUC reporter gene. Reporter gene activity was induced using Doxycycline Hyclate and measured after 16 hr incubation. Tet-on ROR gamma CHO cells were used to screen against the Tox21 10K compound library for ROR gamma antagonists by quantification of decreased reporter gene activity in terms of decreased luminescence.
# Tox21 Assay Protocol Summary: Tet-on ROR gamma CHO cells were dispensed at 1,000 cells in 4 uL of culture medium per well into white wall/solid bottom 1536-well plates using a Multidrop Combi (Thermo Scientific, Waltham, MA) dispenser. Following incubation at 37 C and 5% CO2 for 4 hr, 23 nL of compounds dissolved in DMSO, positive controls or DMSO only were transferred by a Pintool station (Kalypsys, San Diego, CA) and after 2 hr incubation at 37 C, one ul of 1 uM (final concentration) of Doxycycline Hyclate was added to all the wells by using a Flying Reagent Dispenser (FRD) (Aurora Discovery, San Diego, CA). After 16 hr incubation at 37 C and 5% CO2, 5 uL of ONE-Glo reagent (Promega Corporation, Madison, WI) was added to each assay plate using FRD. After 30 min incubation at room temperature, luminescence was quantified on a ViewLux plate reader (Perkin Elmer, Waltham, MA).
# % is scaled to controls: 0 for no effect and ±100 for the full control effect; potency is read from the fitted curve at half-maximal effect.
SMILES,"activity change, negative = inhibition",Potency
CC(Cl)C(C)Cl (stereo not given),-2.28% (inactive),–
C=CC(=O)OCC(C)C,-10.7% (inactive),–
CC1(C)CCC(Cc2ccc(Cl)cc2)C1(O)Cn1cncn1 (stereo not given),–,54.5 µM (active)
IC(I)=C(I)I,–,2.73 µM (active)
Clc1cccc2ccccc12,22.1% (inactive),–
c1ccoc1,15.4% (inactive),–
C=CC(=O)OC(C)(C)C,-16.6% (inactive),–
Cc1ccc2ccccc2c1,6.92% (inactive),–
Sc1ccccc1Cl,0.942% [at 42.5 µM] (inactive),–
CO/N=C(/C(=O)OC)c1ccccc1COc1ccccc1C,–,2.73 µM (active)
NS(=O)(=O)C(F)(F)C(F)(F)C(F)(F)C(F)(F)C(F)(F)C(F)(F)C(F)(F)C(F)(F)F,–,54.5 µM (active)
CCCCCCC#N,-17.5% (inactive),–
CCCN(CCCl)c1c([N+](=O)[O-])cc(C(F)(F)F)cc1[N+](=O)[O-],1.13% (inactive),–
ClCCCCBr,-0.893% (inactive),–
C=CCOC(C)=O,-13.4% (inactive),–
CCCCC(O)(Cn1cncn1)c1ccc(Cl)cc1Cl (stereo not given),–,54.4 µM (active)
BrCCCCBr,11.2% (inactive),–
CC(C)(CCl)C(=O)Cl,61.8% (inactive),–
O=C(NC(=O)c1c(F)cccc1F)Nc1ccc(OC(F)(F)C(F)OC(F)(F)F)c(Cl)c1 (stereo not given),-13.3% [at 42.5 µM] (inactive),–
ClC=C(Cl)Cl,-7.55% (inactive),–

SMILES,"activity change, negative = inhibition",Potency
CS/C(C)=N/OC(=O)N(C)SN(C)C(=O)O/N=C(\C)SC,–,38.6 µM (active)
CN1C(=O)C(O)N=C(c2ccccc2)c2cc(Cl)ccc21 (stereo not given),29.6% (inactive),–
Brc1ccc(Oc2ccccc2)cc1,–,55.8 µM (active) and inactive
Clc1cccc(SC2CCNCC2)n1,-0.714% [at 42.5 µM] (inactive),–
C(=NC1CCCCC1)=NC1CCCCC1,–,inactive
Cc1cc(=O)[nH]o1,3.92% (inactive),–
CC(O)(CS(=O)(=O)c1ccc(F)cc1)C(=O)Nc1ccc(C#N)c(C(F)(F)F)c1 (stereo not given),–,25.2 µM (active)
CN(C)c1ccc(N(C)C)cc1,-58.2% (inactive),–
CC1C(=O)C[C@]2(C(C)C)C[C@H]12 (stereo not given in full),-10.6% (inactive),–
O=C(CCl)c1ccc(Cl)cc1Cl,–,10.6 µM (active)
CCOC(=O)C(Cl)C(C)=O (stereo not given),0.395% (inactive),–
Cc1ccc(N)cc1C,0.804% (inactive),–
CCC(Br)(CC)C(=O)NC(N)=O,5.39% (inactive),–
Oc1ccc(Cl)c(Cl)c1Cl,–,50.3 µM (active)
COC(N)=O,-18.4% (inactive),–
CCOP(=O)(OCC)O/C(=C/Cl)c1ccc(Cl)cc1Cl,–,68.6 µM (active)
C=COC(C)=O,27.4% (inactive),–
[CH3][Sn]([CH3])([Cl])[Cl],–,4.93 µM (active) and 6.86 µM (active)
N#Cc1ccc(Cl)cc1,22.6% (inactive),–
CC(=O)CCC(C)=O,26.4% (inactive),–
